The other results are listed elsewhere or left out. Where a call stands in place of a potency, no number is given. Inconclusive results are not listed. Active and inactive are the calls of the source. Calls come from the whole dose curve.
target: Papain (Carica papaya) (UniProt P00784); assay: Selectivity profile for inhibitors of NSP2Pro chikungunya virus (CHIKV): Papain Counterscreen (AID 1964104); details: purified papain protease activity, enzymatic inhibition; series mostly up to 51 µM
Description: PI: Natalia J. Martinez Ph.D.
National Center for Advancing Translational Sciences (NCATS),
National Institute of Health (NIH), Rockville, Maryland
Chikungunya virus (CHIKV) is a mosquito-borne RNA virus that has emerged as one of the most important global arboviral threats in the last decade. Although the first CHIKV vaccine has recently been FDA approved for use in healthy adults at increased risk, to date, there are no available antiviral drugs for CHIKV infection. CHIKV nsP2 protease plays a crucial role in the processing of the viral polypeptide precursor to release enzymes required for viral replication, thus making it a promising drug target for antiviral discovery. Here, we established a high-throughput pipeline to identify small molecule inhibitors of nsP2 proteolytic activity. The pipeline is composed of a suite of 1,536-well in vitro assays to support quantitative high-throughput (qHTS) screening campaigns. Specifically, we developed a fluorescence resonance energy transfer (FRET)-based assay using a fluorogenic peptide substrate encompassing an endogenous cleavage site and purified recombinant protease domain (nsP2pro). Using this assay, we interrogated ~37,000 small molecules, including those in drug repurposing libraries as well as chemically diverse and medicinal chemistry-friendly compounds. Hits were selected for follow-up validation against full-length nsP2 and an additional peptide. FRET-based 1,536-well assays for papain, hepatitis C virus NS3-4A, and human furin proteases were implemented to characterize compound selectivity. […] Novel compounds were identified to be potential nsP2 inhibitors and molecular docking analyses were performed to explain the binding mode of selected hits. In vitro antiviral activity was evaluated for a subset of compounds using a high-throughput CHIKV infection assay. To our knowledge, the pipeline presented here is unprecedented for CHIKV antiviral discovery research.
PROTOCOL TABLE (as described by Inglese J, Shamu CE and Guy RK. 2007)
SEQUENCE No. (e.g., 1, 2, 3, etc.); […] (e.g., Cells, Incubation, Reagent, etc.); VALUE; DESCRIPTION.
1a; Reagent; 3 uL; Papain in assay buffer.
1b; Reagent; 3uL; Assay buffer
2; Compound; 17 nL; Echo 655 acoustic dispenser (Beckman Coulter).
3; Incubation; 15 min; room temperature in the dark.
4: Reagent; 1 uL; Z-FR-AMC in assay buffer.
5; Incubation; 15 sec, 271g; centrifugation.
6; Detection; Fluorescence; time 0, Viewlux microplate reader (PerkinElmer) 355 nm excitation, 460 nm emission
7; Incubation; 10 min; room temperature
8; Detection; Fluorescence; time 10; ViewLux microplate reader (PerkinElmer), 355 nm excitation, 460 nm emission.
NOTES (numbers refer to sequence numbers above).
1a. Medium-binding black solid-bottom Greiner plates (cat. 789176-F). Dispense 3 uL of 1.33X papain in assay buffer (100 mM sodium acetate, pH 5.5, 5 mM dl-cysteine, 0.01% Tween-20 v/v) to columns 1, 2, 5-48 via Wako/Kalypsys dispenser. Papain (cat. P4762, Sigma) was dispensed to produce 5 nM final concentration. Enzyme solution kept on ice during experiment. Prepare papain as 50% glycerol (v/v) at final concentration of 10 mg/mL (427 uM, 100 U/mL). Sources: microplates (Greiner 789176-F), papain (Sigma P4762), sodium acetate (Bioworld 40120009-2), cysteine (Sigma 861677), Tween-20 (Sigma P1379), water (GIBCO 10977-015; Gibco).
1b. Dispense 3 uL of assay buffer (100 mM sodium acetate, pH 5.5, 5 mM dl-cysteine, 0.01% Tween-20 v/v) to columns 3 and 4 via Wako/Kalypsys dispenser. Assay buffer solution kept on ice during experiment.
2. Compound addition by single pin transfer (17 nL) using Wako pintool. Compound solutions in source plate: 169 nM to 10 mM DMSO stock solutions. Final concentrations: 0.664 nM to 39.2 uM, respectively. Final DMSO concentration: 0.5% (v/v).
3. RT incubation. Kalypsys lids used as microplate coverings. Protected from light.
4. […]
Potency is the fitted concentration of half-maximal effect.

Sequence of Papain (Carica papaya) (P00784 whole entry, looked up): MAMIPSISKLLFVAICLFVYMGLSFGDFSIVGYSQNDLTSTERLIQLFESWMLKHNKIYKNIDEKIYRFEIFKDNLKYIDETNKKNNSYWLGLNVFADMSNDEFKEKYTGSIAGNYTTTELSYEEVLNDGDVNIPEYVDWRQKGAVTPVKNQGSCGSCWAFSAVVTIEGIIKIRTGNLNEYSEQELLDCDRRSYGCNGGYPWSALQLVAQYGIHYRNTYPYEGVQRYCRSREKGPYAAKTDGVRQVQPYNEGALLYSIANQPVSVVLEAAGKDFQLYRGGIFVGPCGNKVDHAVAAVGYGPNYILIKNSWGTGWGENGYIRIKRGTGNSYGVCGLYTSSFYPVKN

SMILES | Potency
CCC(C)C(=O)OC1C(C)C2(O)C(C=C(CO)CC3(O)C(=O)C(C)=CC32)C2C(C)(C)C12OC(=O)C(C)C (stereo unspecified) | inactive
CCOc1ccc(NC(=O)c2c(NC(=O)Cc3ccccc3)sc3c2CCCCC3)cc1 | inactive
Oc1ccc(OC2CCCCO2)cc1 (stereo unspecified) | inactive
CC(=O)N[C@@H](C(=O)O[C@H]1CCC(C)(C)[C@@H]2CCC3=C(COC3=O)[C@@]12C)C(C)C | inactive
C[C@@H]1C[C@@H](O)[C@@]23CO[C@]2(CO)C[C@@H](O)CC3[C@@]12CC(c1ccoc1)OC2=O (stereo partly specified) | inactive
O=C(O)c1cccc(-n2[nH]c(-c3ccccc3)cc2=O)c1 | inactive
Cc1c(S(=O)(=O)O)oc2c1C(=O)C(=O)c1c-2ccc2c1CCCC2(C)C | 18.3 µM (active)
CCc1ccccc1NC(=O)c1cnn(-c2ccc(F)cc2)c1C1CCNCC1 | inactive
C[C@@H]1O[C@@H](O[C@@H]2[C@@H](O)[C@H](OCCc3ccc(O)c(O)c3)O[C@H](CO[C@@H]3O[C@H](CO)[C@@H](O)[C@H](O)[C@H]3O)[C@H]2OC(=O)/C=C/c2ccc(O)c(O)c2)[C@H](O)[C@H](O)[C@H]1O | inactive
CCOc1ccc(N(Cc2ccccc2)C(=O)c2nc(S(C)(=O)=O)ncc2Cl)cc1 | inactive
Cc1ccc(N[S+](=O)([O-])c2cc3c(cc2N[C@@H](C)CO)NC(=O)CC3)cc1N[C@@H](C)CO | inactive
COC([CH2][Hg])CNC(=O)c1ccccc1OCC(=O)O (stereo unspecified) | inactive
CO[C@]1(NC(=O)CSC(F)F)C(=O)N2C(C(=O)O)=C(CSc3nnnn3CCO)CO[C@H]21 | 6.51 µM (active)
Cn1nnnc1Sc1ncnc2n[nH]c(-c3cccc(S(C)(=O)=O)c3)c12 | inactive
C[C@@H]1[C@H](O)[C@@H]2OC(=O)C3=C2[C@H](CCC3)[C@@]12C[C@@H](c1ccoc1)OC2=O | inactive
CCOc1ccc(NC(=O)c2c(NC(=O)Cc3ccccc3)sc3c2CCC(C)C3)cc1 (stereo unspecified) | inactive

Source: PubChem BioAssay (NCATS)
